In all, about 68,000 sequences were measured (“fluorescence intensity (a.u.)”: median about 9,100, highest 2% from about 16,000 on). This excerpt belongs to a sample that is enriched for the highest values.

OsWRKY34, sequence (Q0JBA9 entry or part of it): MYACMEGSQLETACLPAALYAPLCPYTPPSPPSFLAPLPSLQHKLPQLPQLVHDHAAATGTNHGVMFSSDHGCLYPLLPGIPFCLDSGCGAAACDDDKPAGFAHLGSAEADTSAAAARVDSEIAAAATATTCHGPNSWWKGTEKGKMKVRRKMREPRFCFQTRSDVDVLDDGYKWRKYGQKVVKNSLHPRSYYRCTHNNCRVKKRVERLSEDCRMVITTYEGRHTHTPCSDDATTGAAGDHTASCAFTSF

The experiment addresses OsWRKY34 (Oryza sativa, UniProt Q0JBA9 1-250). Put plainly: protein-binding microarray (RPBM); PBS, 2% BSA, 51.3 ng/ul salmon testes DNA, 50 uM zinc acetate, 200 nM TF, 25 C, 1 h; high values mean tight binding. The conditions noted are these: protein: recombinant; tags: N-terminal polyhistidine and DsRed monomer fusion (pET32a); label: CyDye5-dUTP incorporated in the synthesized complementary strand; 3' TTTTT single-stranded linker to array surface; dsDNA, one strand shown. A digest of the protocol:
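In PBS with 2% BSA, salmon testes DNA and 50 µM zinc acetate, 200 nM protein was incubated on a custom Agilent array at 25 °C for 1 h and then washed off. The array had been made double-stranded by primer extension with Cy5-dUTP and blocked with 2% BSA. The proteins were transcription factors fused N-terminally to polyhistidine and DsRed, expressed in E. coli BL21-CodonPlus and purified on Ni–NTA. The binding signal is per-feature fluorescence intensity (arbitrary units) from an Axon 4000B scanner.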
Regarding “TCCGCCCTCTGACCGCGGCGCCAAAGCTCCTCCGCGCGCGCGGAGTCACCTAGTGCAG”, the binding signal was 8030 fluorescence intensity (a.u.).

For “CATATGTTGTTTTCTATTTCCCACTAATTTTCGTCATTTTCGGAGTCACCTAGTGCAG”, the binding signal was 10400 fluorescence intensity (a.u.).

As to “CCATATTTTAATGTATGACGCCATTGACTTTTTGTCCAACCGGAGTCACCTAGTGCAG”, the binding signal is 14500 fluorescence intensity (a.u.).

As for “TTTCCGGTTTTTCCAATATTTTTCGATACCGTTTTCATTTCGGAGTCACCTAGTGCAG”, the binding signal is 12800 fluorescence intensity (a.u.).

For the sequence “GTGGAGGGGCGGCGTTGGGCAGAGGGGCGGCACGGGTGAACGGAGTCACCTAGTGCAG”, the binding signal was 12800 fluorescence intensity (a.u.).

Turning to “AATTCTATGCCTCGATACATTTTTGGTGTTTATTATGGTTCGGAGTCACCTAGTGCAG”, the binding signal is 8460 fluorescence intensity (a.u.).

Regarding “TACCCCTCCGTTTCATATGATAAGTTGTTTGACTTTTTTTCGGAGTCACCTAGTGCAG”, the binding signal was 14300 fluorescence intensity (a.u.).

Consider “TGGTTCGCTCGGTGGGTGGTGGTGGTTCTGTGAGCCCGCGCGGAGTCACCTAGTGCAG”, for which the binding signal was 18400 fluorescence intensity (a.u.).

With “TTAGTGATTTCTTGTCTCCTGATCATCTGTAGTCTGTAGACGGAGTCACCTAGTGCAG”, the binding signal is 8160 fluorescence intensity (a.u.).

Regarding “ATTGATATCAAACCGTTTCTTTTGTCATATTCGTCATTTCCGGAGTCACCTAGTGCAG”, the binding signal was 17700 fluorescence intensity (a.u.).

Turning to “TTCCTTTTTTTACGTGGCAACAGTTAGGGGTGGGCATTCGCGGAGTCACCTAGTGCAG”, the binding signal was 18400 fluorescence intensity (a.u.).

“TGGTCTTGCTGGTTGCTGCGTATTTGGCTGTATTGGTTATCGGAGTCACCTAGTGCAG”: the binding signal was 8380 fluorescence intensity (a.u.).

For “AGTTATTTATTTTGTTGTGGTTTGTTTTATAGTTAAAGGTCGGAGTCACCTAGTGCAG”, the binding signal is 10100 fluorescence intensity (a.u.).

As to “TGAGCCTTGCTCGTCGGCGGCGAGGTGGGGTGGGGCGGGGCGGAGTCACCTAGTGCAG”, the binding signal was 20800 fluorescence intensity (a.u.).

Regarding “GGCCTCTCAACTGACCCGTCTGCGAAATATGTTTATTTTCCGGAGTCACCTAGTGCAG”, the binding signal was 8060 fluorescence intensity (a.u.).

As to “AATTCTTTTGTCGTATTATCCTATCTACTTCCACTTATAACGGAGTCACCTAGTGCAG”, the binding signal is 8560 fluorescence intensity (a.u.).

Regarding “CCGCCGCCGCTCGCCGCCGCATTGCGTTACTCGAGCTCGCCGGAGTCACCTAGTGCAG”, the binding signal is 8710 fluorescence intensity (a.u.).

In the case of “GGGCATATTTCTCTATTTTTCTATTCCTATGGTTTGAAATCGGAGTCACCTAGTGCAG”, the binding signal was 9080 fluorescence intensity (a.u.).

On to “AGAGATGCGTGTGTAGGCGGCGGGGAGGGGAGGGCTGTGACGGAGTCACCTAGTGCAG”, for which the binding signal is 17700 fluorescence intensity (a.u.).

Regarding “TTAATCTTCACGCGTTTGCTTACTCCTATATATATATGTACGGAGTCACCTAGTGCAG”, the binding signal was 9730 fluorescence intensity (a.u.).

Turning to “GGAGCACCTGTCGTGCGCTGCCGCCATGTACGCGGCGCCGCGGAGTCACCTAGTGCAG”, the binding signal was 8360 fluorescence intensity (a.u.).

For “TTTTTACACGCGTTTTTTTTACATTGTCGTTTTTTTTTTGCGGAGTCACCTAGTGCAG”, the binding signal is 13500 fluorescence intensity (a.u.).

Regarding “TCGTTGGTGGGTAGGTGGTGGAGATGGTGGTGGCGGCGGGCGGAGTCACCTAGTGCAG”, the binding signal is 15600 fluorescence intensity (a.u.).

Take “CTATCTTTTTCTCCATCTTTCTCTGTCCGTCCATTCACCCCGGAGTCACCTAGTGCAG”: the binding signal is 8690 fluorescence intensity (a.u.).

With “TAGTACAATGGGTGCCCTCAACGGAATAAACCGCTATACCCGGAGTCACCTAGTGCAG”, the binding signal is 37000 fluorescence intensity (a.u.).

Turning to “GGTGGGTAGTTTTCTGCGTTTTCTTTTGTATTTTTGGTTGCGGAGTCACCTAGTGCAG”, the binding signal is 11500 fluorescence intensity (a.u.).

For “CCCCAATGAATCATAGGCTCAACCTGCTCCTGCTGCAACACGGAGTCACCTAGTGCAG”, the binding signal is 8040 fluorescence intensity (a.u.).

In the case of “AATCCATTTCCCATTCGCCATTCCCCATCCTTATCTCTTACGGAGTCACCTAGTGCAG”, the binding signal was 8660 fluorescence intensity (a.u.).

Turning to “TATATATATATATATATATATATATATGTGTGTGTGTGTTCGGAGTCACCTAGTGCAG”, the binding signal is 14600 fluorescence intensity (a.u.).

Regarding “AGACATTCTCCATTTTCTTTCTTCTCTTCACTCACACTCACGGAGTCACCTAGTGCAG”, the binding signal was 8800 fluorescence intensity (a.u.).

For the sequence “ACTCCCTTGCTTTTTCTCGCTATCAATCACAATAATCCAACGGAGTCACCTAGTGCAG”, the binding signal is 9590 fluorescence intensity (a.u.).

For the sequence “TCGAAATATTTGACACCGTTGACTTTTTAGCACATGTTTGCGGAGTCACCTAGTGCAG”, the binding signal was 35300 fluorescence intensity (a.u.).

In the case of “GCGTCGCCTGCCGCCTCCGCTTCCGCTCCACTCCGCTTCGCGGAGTCACCTAGTGCAG”, the binding signal was 12000 fluorescence intensity (a.u.).

For the sequence “TATTTCTCTCGCCACAATCTCTGGCGGCGCCACAATCTTACGGAGTCACCTAGTGCAG”, the binding signal was 8850 fluorescence intensity (a.u.).

Regarding “TTATAACATGTCATTAATAAAGGGCATTATGCAACTAATACGGAGTCACCTAGTGCAG”, the binding signal was 64200 fluorescence intensity (a.u.).

On to “ACTGTTGGAGTGGGAGTGGGGAATTCTAGGGTTTTGCAATCGGAGTCACCTAGTGCAG”, for which the binding signal is 12300 fluorescence intensity (a.u.).

In the case of “TTAATACTTACTACTTGTCTGCTTTGAGTTTTTTGTTTAACGGAGTCACCTAGTGCAG”, the binding signal was 9060 fluorescence intensity (a.u.).

As to “GCCTCCGCCGCCGCCGCCGCCCGCCGGCCATCTCCGTCGACGGAGTCACCTAGTGCAG”, the binding signal was 13900 fluorescence intensity (a.u.).

As for “TGCTTTCGTTGGGTTGGGGAAGGGGAGGCGTCGCTTGGTCCGGAGTCACCTAGTGCAG”, the binding signal was 17100 fluorescence intensity (a.u.).

Turning to “GGCACCGGCGGAGGGGCGCGGGAGGGGAGGCGGCGGCGAGCGGAGTCACCTAGTGCAG”, the binding signal was 15600 fluorescence intensity (a.u.).

Take “ATGTGTGACTTGTCTTTTTAATTTTTTTTTTAATTTTTTTCGGAGTCACCTAGTGCAG”: the binding signal is 9610 fluorescence intensity (a.u.).

As to “CCACCGGCGGGCCCCACCATCTTGACTCCTCTCTGTGATCCGGAGTCACCTAGTGCAG”, the binding signal was 8610 fluorescence intensity (a.u.).

As to “TCTATTGGGGCGGGGTGTGGTAAGGAAATTACAGTTTGCACGGAGTCACCTAGTGCAG”, the binding signal was 17700 fluorescence intensity (a.u.).

Values taken from PMC7819943, “Rice protein-binding microarrays: a tool to detect cis-acting elements near promoter regions in rice”.
